# Key:
# [1] = target: Serine/threonine-protein kinase 26 (Homo sapiens) (UniProt Q9P289); conditions: at 1 µM;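 also: mean inhibition of MST4 kinase activity, reported from the GSK PKIS inhibitor-set screening panel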
# [2] = target: Serine/threonine-protein kinase PAK 1 (Homo sapiens) (UniProt Q13153); conditions: at 0.1 µM
# [3] = target: Serine/threonine-protein kinase PAK 1 (Homo sapiens) (UniProt Q13153); conditions: at 1 µM
# [4] = target: Serine/threonine-protein kinase PAK 2 (Homo sapiens) (UniProt Q13177); conditions: at 0.1 µM
# Serine/threonine-protein kinase PAK 2 (Homo sapiens), sequence (Q13177 whole entry): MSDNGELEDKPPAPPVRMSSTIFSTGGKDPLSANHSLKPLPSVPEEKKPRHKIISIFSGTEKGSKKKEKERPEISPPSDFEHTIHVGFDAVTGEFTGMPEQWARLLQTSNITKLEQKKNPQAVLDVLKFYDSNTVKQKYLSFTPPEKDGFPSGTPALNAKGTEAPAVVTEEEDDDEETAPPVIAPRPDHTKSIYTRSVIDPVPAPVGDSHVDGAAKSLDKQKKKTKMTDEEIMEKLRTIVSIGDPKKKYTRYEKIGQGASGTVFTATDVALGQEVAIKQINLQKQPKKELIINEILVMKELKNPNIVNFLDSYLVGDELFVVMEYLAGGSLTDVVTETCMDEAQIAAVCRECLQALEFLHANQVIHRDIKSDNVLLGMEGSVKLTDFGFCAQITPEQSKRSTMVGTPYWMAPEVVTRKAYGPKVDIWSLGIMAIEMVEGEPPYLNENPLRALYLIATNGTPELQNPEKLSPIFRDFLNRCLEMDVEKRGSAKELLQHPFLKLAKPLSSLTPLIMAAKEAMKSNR
# [5] = target: Serine/threonine-protein kinase PAK 2 (Homo sapiens) (UniProt Q13177); conditions: at 1 µM
# [6] = target: Serine/threonine-protein kinase PAK 3 (Homo sapiens) (UniProt O75914); conditions: at 0.1 µM
# Serine/threonine-protein kinase PAK 3 (Homo sapiens), sequence (O75914 whole entry, looked up): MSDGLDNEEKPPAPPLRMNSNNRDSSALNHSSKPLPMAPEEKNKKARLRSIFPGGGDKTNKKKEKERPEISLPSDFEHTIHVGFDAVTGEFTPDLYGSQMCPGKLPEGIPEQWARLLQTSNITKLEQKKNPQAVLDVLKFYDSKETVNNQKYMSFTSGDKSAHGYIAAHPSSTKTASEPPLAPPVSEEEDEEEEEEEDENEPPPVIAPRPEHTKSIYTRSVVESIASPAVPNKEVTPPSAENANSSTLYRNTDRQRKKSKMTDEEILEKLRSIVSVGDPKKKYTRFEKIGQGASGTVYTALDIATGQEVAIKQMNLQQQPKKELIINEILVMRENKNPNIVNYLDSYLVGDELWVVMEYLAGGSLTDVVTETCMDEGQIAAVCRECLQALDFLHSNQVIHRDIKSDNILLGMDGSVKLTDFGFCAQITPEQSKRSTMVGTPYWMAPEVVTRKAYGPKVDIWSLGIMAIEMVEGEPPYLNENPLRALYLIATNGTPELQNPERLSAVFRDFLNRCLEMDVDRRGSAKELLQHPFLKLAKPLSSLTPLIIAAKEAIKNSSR
# [7] = target: Serine/threonine-protein kinase PAK 3 (Homo sapiens) (UniProt O75914); conditions: at 1 µM
# [8] = target: Serine/threonine-protein kinase PAK 5 (Homo sapiens) (UniProt Q9P286); conditions: at 0.1 µM
# Serine/threonine-protein kinase PAK 5 (Homo sapiens), sequence (Q9P286 whole entry, looked up): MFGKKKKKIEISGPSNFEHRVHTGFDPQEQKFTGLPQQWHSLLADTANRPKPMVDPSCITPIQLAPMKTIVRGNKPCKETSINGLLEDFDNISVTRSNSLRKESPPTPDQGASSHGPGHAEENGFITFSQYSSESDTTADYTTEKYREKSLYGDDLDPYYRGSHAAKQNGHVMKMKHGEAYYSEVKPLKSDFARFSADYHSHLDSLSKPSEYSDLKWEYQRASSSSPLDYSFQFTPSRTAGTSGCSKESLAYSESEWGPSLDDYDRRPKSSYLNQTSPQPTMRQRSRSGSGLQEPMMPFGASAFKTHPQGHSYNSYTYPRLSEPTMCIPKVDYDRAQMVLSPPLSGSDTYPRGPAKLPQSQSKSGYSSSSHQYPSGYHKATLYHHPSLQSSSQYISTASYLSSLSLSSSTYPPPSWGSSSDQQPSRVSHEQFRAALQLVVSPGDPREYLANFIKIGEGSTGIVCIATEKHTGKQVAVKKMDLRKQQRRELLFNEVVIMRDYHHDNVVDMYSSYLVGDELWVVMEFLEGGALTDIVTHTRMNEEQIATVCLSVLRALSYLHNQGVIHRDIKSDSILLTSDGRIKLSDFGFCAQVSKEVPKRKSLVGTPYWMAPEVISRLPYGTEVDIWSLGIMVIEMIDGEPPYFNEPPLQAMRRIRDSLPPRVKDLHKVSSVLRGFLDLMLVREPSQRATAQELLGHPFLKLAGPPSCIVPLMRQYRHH
# [9] = target: Serine/threonine-protein kinase PAK 5 (Homo sapiens) (UniProt Q9P286); conditions: at 1 µM
# [10] = target: Serine/threonine-protein kinase PAK 6 (Homo sapiens) (UniProt Q9NQU5); conditions: at 0.1 µM
# Serine/threonine-protein kinase PAK 6 (Homo sapiens), sequence (Q9NQU5 whole entry, looked up): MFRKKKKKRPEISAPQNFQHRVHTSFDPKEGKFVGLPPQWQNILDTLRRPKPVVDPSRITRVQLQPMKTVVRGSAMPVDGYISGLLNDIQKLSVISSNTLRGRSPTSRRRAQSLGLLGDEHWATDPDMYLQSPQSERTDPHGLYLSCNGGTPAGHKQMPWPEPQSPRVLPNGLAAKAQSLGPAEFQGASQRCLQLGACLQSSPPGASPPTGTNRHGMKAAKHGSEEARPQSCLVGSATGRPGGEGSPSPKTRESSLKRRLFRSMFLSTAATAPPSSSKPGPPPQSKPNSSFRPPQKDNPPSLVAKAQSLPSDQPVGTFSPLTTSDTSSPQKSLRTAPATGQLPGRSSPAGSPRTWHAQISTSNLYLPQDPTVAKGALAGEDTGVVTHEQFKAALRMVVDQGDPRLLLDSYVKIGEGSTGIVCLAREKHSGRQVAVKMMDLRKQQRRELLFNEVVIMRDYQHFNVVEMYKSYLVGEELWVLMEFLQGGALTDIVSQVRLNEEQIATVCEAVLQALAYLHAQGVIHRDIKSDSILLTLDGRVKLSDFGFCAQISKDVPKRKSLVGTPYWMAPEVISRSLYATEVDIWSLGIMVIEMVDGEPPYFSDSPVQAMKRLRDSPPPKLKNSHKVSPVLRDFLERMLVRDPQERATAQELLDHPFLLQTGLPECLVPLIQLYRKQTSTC
# [11] = target: Serine/threonine-protein kinase PAK 6 (Homo sapiens) (UniProt Q9NQU5); conditions: at 1 µM
# [12] = test system: Tyrosine-protein kinase ABL1 (Homo sapiens), P00519 [E255K]; conditions: at 0.1 µM
# [13] = test system: Tyrosine-protein kinase ABL1 (Homo sapiens), P00519 [E255K]; conditions: at 1 µM
# [14] = test system: Tyrosine-protein kinase ABL1 (Homo sapiens), P00519 [H396P]; conditions: at 0.1 µM
# [15] = test system: Tyrosine-protein kinase ABL1 (Homo sapiens), P00519 [H396P]; conditions: at 1 µM
# [16] = test system: Tyrosine-protein kinase ABL1 (Homo sapiens), P00519 [M351T]; conditions: at 0.1 µM
# [17] = test system: Tyrosine-protein kinase ABL1 (Homo sapiens), P00519 [M351T]; conditions: at 1 µM
# [18] = test system: Tyrosine-protein kinase ABL1 (Homo sapiens), P00519 [Q252H]; conditions: at 0.1 µM
# [19] = test system: Tyrosine-protein kinase ABL1 (Homo sapiens), P00519 [Q252H]; conditions: at 1 µM
# [20] = test system: Tyrosine-protein kinase ABL1 (Homo sapiens), P00519 [T315I]; conditions: at 0.1 µM
# Serine/threonine-protein kinase 26 (Homo sapiens), sequence (Q9P289 2-416 limits assumed): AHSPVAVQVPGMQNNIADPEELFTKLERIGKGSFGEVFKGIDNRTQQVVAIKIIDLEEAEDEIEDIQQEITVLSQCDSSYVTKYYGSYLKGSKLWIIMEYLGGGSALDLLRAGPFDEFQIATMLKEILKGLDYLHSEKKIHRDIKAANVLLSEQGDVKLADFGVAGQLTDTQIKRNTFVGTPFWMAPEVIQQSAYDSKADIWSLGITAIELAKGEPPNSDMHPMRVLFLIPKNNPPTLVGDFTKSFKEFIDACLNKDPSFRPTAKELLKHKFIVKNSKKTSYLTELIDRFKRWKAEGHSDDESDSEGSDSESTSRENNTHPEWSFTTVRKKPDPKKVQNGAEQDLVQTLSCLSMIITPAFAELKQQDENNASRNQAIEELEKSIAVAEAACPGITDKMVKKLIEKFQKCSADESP
# Serine/threonine-protein kinase PAK 1 (Homo sapiens), sequence (Q13153 whole entry): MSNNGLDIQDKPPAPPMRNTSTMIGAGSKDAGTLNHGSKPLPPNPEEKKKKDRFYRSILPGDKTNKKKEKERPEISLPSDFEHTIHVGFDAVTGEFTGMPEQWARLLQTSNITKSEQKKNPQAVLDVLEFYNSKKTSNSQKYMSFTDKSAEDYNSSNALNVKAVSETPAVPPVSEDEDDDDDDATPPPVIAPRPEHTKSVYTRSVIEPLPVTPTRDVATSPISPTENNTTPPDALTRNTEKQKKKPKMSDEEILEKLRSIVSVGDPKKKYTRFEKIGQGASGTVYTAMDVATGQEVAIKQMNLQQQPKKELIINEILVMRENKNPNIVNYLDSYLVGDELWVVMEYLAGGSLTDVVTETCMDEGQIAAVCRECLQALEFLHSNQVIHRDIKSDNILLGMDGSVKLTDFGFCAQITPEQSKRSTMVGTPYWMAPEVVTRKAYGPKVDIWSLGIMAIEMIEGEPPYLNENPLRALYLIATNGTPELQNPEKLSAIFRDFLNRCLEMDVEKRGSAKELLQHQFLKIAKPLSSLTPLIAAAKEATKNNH
Compound,inhibition [1],inhibition [2],inhibition [3],inhibition [4],inhibition [5],inhibition [6],inhibition [7],inhibition [8],inhibition [9],inhibition [10],inhibition [11],inhibition [12],inhibition [13],inhibition [14],inhibition [15],inhibition [16],inhibition [17],inhibition [18],inhibition [19],inhibition [20]
COc1ccc(-c2ccc3c(NC(=O)C4CC4)n[nH]c3n2)cc1,1.05%,2.82%,2.7%,-1.11%,-0.84%,3.36%,3.17%,-5.83%,-4.91%,2.86%,-4.51%,0.71%,9.06%,3.91%,28%,1.26%,27.1%,0.06%,13.6%,2.42%
COc1cccc(/C=N/Nc2ncnc3c2cnn3-c2cccc(OC)c2)c1,-1.93%,7.47%,6.13%,1.74%,1.26%,2.7%,4.34%,1.31%,-2.49%,-3.17%,-7.63%,7.5%,34.4%,9.64%,41.8%,7.51%,42%,12.9%,54.9%,3.28%
COc1cccc(-n2cnc3c(N/N=C/c4ccncc4)ncnc32)c1,-2.88%,2.37%,1.58%,-1.03%,-0.99%,-1.14%,0.31%,6.09%,10.8%,5.99%,3.44%,30.8%,80.2%,47.1%,87.1%,44.7%,88.1%,40.1%,84.2%,1.94%
Fc1ccc(-c2c(-c3ccncc3)nc3n2CCS3)cc1,1.66%,6.15%,-0.03%,-0.52%,0.49%,2.55%,3.16%,1.47%,3.62%,1.52%,-5.03%,1.44%,4.74%,2.06%,3.54%,-0.24%,5.03%,1.69%,4.11%,0.05%
CN(C)CCOc1ccc(-c2cc(-c3ccc4c(c3)CCC4=NO)c(-c3ccncc3)o2)cc1,3.69%,-4.98%,-1.45%,-1.68%,-2.82%,-1.69%,-1.63%,-8.32%,-0.63%,1.99%,1.93%,-1.95%,7.95%,1.96%,20.9%,3.15%,19.9%,4.54%,34.5%,1.35%
COc1ccc2ncn(-c3cc(O[C@H](C)c4ccccc4Cl)c(C(N)=O)s3)c2c1,-5.03%,3.16%,7.26%,1.84%,1.19%,5.49%,6.75%,1.71%,3.63%,-3.39%,1.83%,1.19%,2.26%,3.99%,9.15%,0.34%,5.61%,2.81%,4.72%,0.33%
O=C(Nc1n[nH]c2nc(-c3ccco3)ccc12)C1CC1,1.1%,0.35%,1.74%,0.42%,-0.03%,0.51%,0.64%,5.55%,3.74%,6.27%,3.45%,2.26%,5.68%,3.89%,10.4%,4.48%,15%,4.58%,9.24%,2.66%
CS(=O)(=O)CCNCc1ccc(-c2ccc3ncnc(Nc4ccc(OCc5ccccc5)c(Br)c4)c3c2)o1,-1.33%,5.64%,8.98%,0.93%,1.63%,5.05%,4.4%,1.46%,0.13%,-8.08%,-7.5%,1.35%,2.28%,4.48%,4.61%,0.99%,2.04%,3.94%,4.09%,1.53%
C/C(Nc1ccc(S(N)(=O)=O)cc1)=C1/C(=O)Nc2ccccc21,15.6%,-3.4%,2.37%,-1.56%,-1.06%,-1.9%,-1.11%,-6.43%,2.88%,-4.08%,0.59%,-1.03%,3.45%,0.93%,7.24%,3.92%,14.7%,2.51%,13.6%,1.39%
CCC(=O)Nc1ccc(C)c(-c2ccc(C(=O)NCC3CC3)cc2)c1,-3.71%,3.98%,9.02%,0.42%,0.8%,2.56%,3.37%,-0.07%,-2.96%,-8.71%,-9.47%,2.13%,2.73%,3.96%,4.29%,2.37%,1.29%,3.29%,4.63%,2.76%
COc1cc(N2CCN(C(C)C)CC2)ccc1Nc1nc(Nc2ccc(F)cc2C(=O)NC[C@@H](O)CO)c2cc[nH]c2n1,-2.64%,4.77%,11.8%,1.33%,1.54%,4.85%,6.19%,2.5%,-2.48%,5.3%,-2.37%,1.32%,5.35%,2.98%,5.65%,3.03%,5.84%,3.53%,4.72%,2.48%
COc1ccc2cc(-c3c(-c4ccncc4)nc(-c4ccc([S+](C)[O-])cc4C)n3C)ccc2c1 (stereo not given),3.65%,-1.49%,-0.86%,-1.29%,-1.27%,-0.99%,-1.45%,-5.87%,6.4%,-2.81%,1.24%,-1.36%,5.96%,2.45%,17.6%,2.12%,19.8%,2.32%,18%,9.26%
COc1cc2ncn(-c3cc(OCc4cccs4)c(C(N)=O)s3)c2cc1OC,0.69%,5.82%,5.75%,0.62%,0.03%,2%,4.56%,8.19%,8.5%,6.2%,11%,2.64%,29.8%,10.9%,51.6%,7.47%,50.4%,8.78%,46.3%,12.2%
N#Cc1ccc(Oc2nccc(-c3c(-c4ccc(F)cc4)ncn3C3CCNCC3)n2)cc1,-2.91%,7.47%,7.87%,1.65%,2.68%,4.55%,4.04%,2.41%,0.4%,-4.78%,-7.23%,2.37%,3.79%,3.91%,5.59%,2.13%,4.25%,4%,6.46%,3.62%
c1ccc(Oc2ccc(Nc3ncc(-c4ccccc4)o3)cc2)cc1,0.79%,-1.14%,6.59%,0.5%,-0.36%,0.64%,0.63%,-0.61%,2.2%,-2.49%,-7.12%,1.57%,0.84%,2.43%,0.51%,1.56%,1.33%,1.3%,0.81%,1.59%
NC(=O)c1cc(-c2ccc(F)cc2)cc(-c2ccncc2)c1N,-1.28%,5.31%,6.13%,0.6%,1.36%,4.12%,4.25%,-1.26%,1.21%,-6.76%,-7.94%,3.29%,4.43%,3.43%,5.86%,2.81%,2.85%,4.84%,5.67%,3.32%
Fc1ccc(-c2ncn(C3CCNCC3)c2-c2ccnc(Oc3ccc(Oc4ccccc4)cc3)n2)cc1,2.78%,6.63%,8.97%,2.19%,3.52%,4.8%,8.51%,5.41%,6.5%,-6.7%,-1.92%,1.84%,2.14%,2.93%,3.2%,-0.2%,0.05%,1.63%,2.88%,0.61%
Fc1ccc(-c2ncn(C3CCNCC3)c2-c2ccnc(Oc3ccc4c(c3)OCO4)n2)cc1,-0.15%,6.43%,8.06%,2.45%,2.56%,6.04%,6.56%,1.45%,2.03%,1.43%,-5.42%,2.98%,4.48%,5.49%,7.54%,1.29%,3.88%,4.09%,6.75%,3.51%
COc1cc(Nc2ncc3c(C)nc(-c4cccc(C(F)(F)F)c4)n3n2)cc(OC)c1OC,5.84%,6.01%,8.56%,1.46%,2.81%,3.31%,7.5%,5.75%,15.9%,-0.28%,11.2%,2.21%,7.54%,5.06%,12.7%,1.36%,10.8%,4.02%,13.4%,3.13%
CN(C)c1ccc2c(c1)/C(=C/Nc1ccc(S(N)(=O)=O)cc1)C(=O)N2,20.2%,4.25%,2.53%,-0.61%,0.6%,1.32%,2.05%,-3.51%,-4.48%,11.8%,-1.53%,2.53%,12.8%,2.8%,14.3%,3.86%,15.8%,4%,17.8%,3.12%
COc1ccc(C2=C(N3CCc4ccccc43)C(=O)NC2=O)cc1,2.06%,7.07%,7.47%,1.61%,1.57%,4.96%,5.37%,4.64%,2.28%,3.36%,-1.91%,3.46%,3.94%,3.85%,5.26%,-0.47%,7.03%,4.56%,6.15%,3.54%
COc1cc2ncn(-c3cc(OCc4ccccc4C(F)(F)F)c(C(C)=O)s3)c2cc1OC,-1.77%,5.43%,4.68%,0.85%,1.29%,4.94%,2.41%,-1.43%,0.17%,-1.14%,-3.04%,1.66%,4.89%,4.51%,5.12%,1.37%,6.24%,4.93%,4.96%,1.88%
CN(C)CCCNc1nccc(-c2c(-c3ccc(F)cc3)nn3cc(C(F)(F)F)ccc23)n1,0.55%,-1.51%,-0.15%,1.45%,1.67%,1.76%,2.77%,0.97%,1.58%,2.33%,-4.04%,1.96%,5.43%,4.54%,4%,4.09%,3.29%,3.28%,5.19%,1.28%
CN(c1ccc(NC(=O)Nc2c(Cl)cccc2Cl)cc1)c1ccnc(Nc2cccc(CS(C)(=O)=O)c2)n1,-3.71%,-0.06%,2.17%,1.79%,1.61%,1.56%,1.38%,4.31%,11.9%,7.14%,0.99%,8.03%,35.9%,30%,69.3%,46.9%,81.9%,39.3%,72.3%,41.6%
O=C(Nc1n[nH]c2cc(-c3ccccc3)ccc12)C1CC1,-4.03%,7.59%,7.76%,1.44%,2.41%,5.22%,6.01%,0.11%,-0.04%,5.51%,-4.61%,10.5%,46.5%,20.2%,67.5%,19.3%,68.6%,14%,48.4%,36.3%
Nc1nccc(-c2c(-c3ccc(F)cc3)ncn2C2CCC(O)CC2)n1 (stereo not given),4.04%,-2.38%,-3.74%,-0.84%,-0.18%,-3.15%,-3.59%,-2.46%,0.21%,4.1%,-1.54%,2.5%,16.9%,3.86%,33.6%,7.44%,36.6%,5.19%,33.9%,6.26%

# From ChEMBL document CHEMBL1961873, “Compounds: GSK PKIS; Assays: Nanosyn kinase panel” (2012)
